Measurements taken from PubChem BioAssay (EPA / NIEHS).
Records with an inconclusive call do not appear. Activity calls are given as the source filed them. How the source made its calls, unless noted: active means hit-call score of the fitted dose curve at least 0.9, where 1 is the maximum; inconclusive means response in the unintended direction; inactive means score below 0.9.

Tests used:
[1] = TOX21_p53_BLA_p2_viability: Viability Assessment in the Tox21 HCT-116 p53 Agonism Beta-lactamase Assay, Phase 2 (AID 2283591);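 further: actives lower the ATP signal meaning cytotoxicity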
How it was run: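 HCT-116 p53-bla cells (4000/well) rested 5 h at 37C, then received compounds in DMSO (217-fold dilution) for 16 h at 37C, 5% CO2. After the CCF4 read, CellTiter-Glo was added; ATP luminescence was read after 30 min at room temperature.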

[2] = target: Cellular tumor antigen p53 (Homo sapiens) (UniProt P04637); experiment: TOX21_p53_BLA_p2_ratio: Tox21 HCT-116 p53 Agonism Beta-lactamase Assay, Ratio, Phase 2 (AID 2283592)
How it was run: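 First, HCT116 reporter cells settle for 5 h at 37C. Next, DMSO compound solutions are pinned in (217-fold dilution) and left 16 h. Finally, CCF4-AM substrate is loaded 2 h at room temperature and the 460/530 nm ratio read.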

[3] = TOX21_p53_BLA_p3_viability: Viability Assessment in the Tox21 HCT-116 p53 Agonism Beta-lactamase Assay, Phase 3 (AID 2283593);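 further: cells exposed to compound for 16 h before reading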
How it was run: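 HCT-116 cells (4000/well) rested 5 h at 37C, then got DMSO compounds by pin tool (217-fold dilution) for 16 h at 37C, 5% CO2. After the bla read, CellTiter-Glo was added and luminescence read at 30 min, room temperature.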

[4] = TOX21_p53_BLA_p4_viability: Viability Assessment in the Tox21 HCT-116 p53 Agonism Beta-lactamase Assay, Phase 4 (AID 2283597);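 further: hits lower the luminescence signal meaning cytotoxicity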
How it was run: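 4000 HCT116 cells per well; 5 h attachment; compounds from DMSO, 217-fold dilution; 16 h at 37C. Then CCF4-AM, 2 h RT, followed by CellTiter-Glo, 30 min RT, luminescence. Decrease = cytotoxicity.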

[5] = target: Cellular tumor antigen p53 (Homo sapiens) (UniProt P04637); experiment: TOX21_p53_BLA_p5_ratio: Tox21 HCT-116 p53 Agonism Beta-lactamase Assay, Ratio, Phase 5 (AID 2283599)
How it was run: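 HCT-116 cells carrying a p53-inducible beta-lactamase reporter were seeded at 4000 cells/well and dosed after 5 h with compound in DMSO (217-fold dilution). After 16 h at 37C, CCF4-AM substrate was added for 2 h, and the 460/530 nm emission ratio was scored as gain-of-signal versus DMSO.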

[6] = TOX21_p53_BLA_p5_viability: Viability Assessment in the Tox21 HCT-116 p53 Agonism Beta-lactamase Assay, Phase 5 (AID 2283600)
How it was run: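 Decreased CellTiter-Glo luminescence denotes lost viability. Exposure: 16 h at 37C, 5% CO2, with compounds from DMSO stocks diluted 217-fold in wells of 4000 cells.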

[7] = CCTE_Harrill_HTTr_Viability_MCF7: CCTE's 6-hour Cell Viability Assessment for the High-Throughput Transcriptomics (HTTr) Platform, in MCF-7 cells cultured in DMEM + 10% fetal bovine serum, Harrill Lab (AID 2284010; active means hit-call score of the fitted dose curve at least 0.9, where 1 is the maximum; inactive means score below 0.9)
How it was run: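 Propidium iodide exclusion, imaged by high-content analysis, gauged viability after a six-hour exposure across eight concentrations. Cells were MCF-7 grown in DMEM with 10% fetal bovine serum; fits run in both directions against DMSO.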

[8] = CCTE_Harrill_HTTr_Apoptosis_MCF7: CCTE's 6-hour Apoptosis Assessment for the High-Throughput Transcriptomics (HTTr) Platform, in MCF-7 cells cultured in DMEM + 10% fetal bovine serum, Harrill Lab (AID 2284011; active means hit-call score of the fitted dose curve at least 0.9, where 1 is the maximum; inactive means score below 0.9)
How it was run: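 MCF-7 cells in DMEM + 10% FBS exposed 6 h to chemicals over an eight-point dilution series. Caspase-3/7 activation imaged by high-content CellEvent Green staining; fitted bidirectionally versus DMSO.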

[9] = CCTE_Harrill_HTTr_CellCount_MCF7: CCTE's Cell Proliferation Assessment for the High-Throughput Transcriptomics (HTTr) Platform, Harrill Lab (AID 2284012);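 further: cells exposed to compound for six hours; intended direction is loss of nuclei count meaning fewer cells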
How it was run: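 Cell count from high-content imaging of Hoechst-labeled nuclei serves as viability/growth readout. Chemicals were applied to MCF-7 cells in eight concentrations for six hours, with fitting in both directions relative to DMSO.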

[10] = target: Cellular tumor antigen p53 (Homo sapiens) (UniProt P04637); experiment: TOX21_p53_BLA_p4_ratio: Tox21 HCT-116 p53 Agonism Beta-lactamase Assay, Ratio, Phase 4 (AID 2283601)
How it was run: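 HCT116 cells carrying an inducible beta-lactamase reporter were plated at 4000 cells/well, rested 5 h, then exposed to compounds in DMSO (217-fold dilution) for 16 h at 37C. CCF4-AM substrate was loaded 2 h at room temperature; 460/530 nm emission ratio scored gain-of-signal versus DMSO.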

Sequence of Cellular tumor antigen p53 (Homo sapiens) (P04637 whole entry, looked up): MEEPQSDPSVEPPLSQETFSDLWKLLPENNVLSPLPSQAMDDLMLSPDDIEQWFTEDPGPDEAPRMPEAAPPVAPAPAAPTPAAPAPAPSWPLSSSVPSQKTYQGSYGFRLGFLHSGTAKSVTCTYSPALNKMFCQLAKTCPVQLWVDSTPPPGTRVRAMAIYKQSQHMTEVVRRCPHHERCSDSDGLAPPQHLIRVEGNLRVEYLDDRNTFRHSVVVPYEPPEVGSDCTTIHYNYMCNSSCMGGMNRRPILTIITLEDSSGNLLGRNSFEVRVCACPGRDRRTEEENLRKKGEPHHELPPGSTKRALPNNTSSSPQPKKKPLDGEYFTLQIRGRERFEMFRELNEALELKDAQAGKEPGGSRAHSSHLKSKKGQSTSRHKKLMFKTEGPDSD

For `CC1Cc2ccccc2N1NC(=O)c1ccc(Cl)c(S(N)(=O)=O)c1` (configuration not stated), the outcome [1] was “inactive”, the outcome [2] was “inactive” and the outcome [3] was “inactive”. For the same compound, the outcome [4] was “inactive”, the outcome [5] was “inactive” and the outcome [6] was “inactive”. The outcome [7] was “inactive”, the outcome [8] was “inactive” and the outcome [9] was “inactive”.
For `CC(C)c1cc2c(cc1S(=O)(=O)O)[C@@]1(C)CCC[C@@](C)(C(=O)O)[C@@H]1CC2`, the outcome [1] was “inactive”, the outcome [2] was “inactive” and the outcome [3] was “inactive”. For the same compound, the outcome [4] was “inactive”, the outcome [5] was “inactive” and the outcome [10] was “inactive”.
With `OC[C@H](Cc1cccc(O)c1)[C@H](CO)Cc1cccc(O)c1` the outcome [1] was “inactive”, the outcome [2] was “inactive” and the outcome [3] was “inactive”. The outcome [4] was “inactive” and the outcome [6] was “inactive”.
For `C=C(C)C(=O)OCCNC(C)(C)C`, the outcome [1] was “inactive”, the outcome [2] was “inactive” and the outcome [3] was “inactive”. The outcome [4] was “inactive” and the outcome [6] was “inactive”.
With `CNCC(O)c1ccc(OC(=O)C(C)(C)C)c(OC(=O)C(C)(C)C)c1` (configuration not stated) the outcome [1] was “inactive”, the outcome [2] was “inactive” and the outcome [3] was “inactive”. The outcome [4] was “inactive”, the outcome [6] was “inactive” and the outcome [10] was “inactive”.
In the case of `O=C1OC2(c3ccc(O)cc3Oc3cc(O)ccc32)c2ccc(N=C=S)cc21`, the outcome [1] is reported as “inactive”, the outcome [2] is reported as “inactive” and the outcome [3] is reported as “inactive”. The outcome [4] was “inactive”, the outcome [6] was “inactive” and the outcome [10] was “inactive”.
With `CC(C)Cc1ccc(CC(=O)O)cc1` the outcome [1] was “inactive”, the outcome [2] was “inactive” and the outcome [3] was “inactive”. The outcome [4] was “inactive”, the outcome [5] was “inactive” and the outcome [10] was “inactive”.
With `CC(C(O)c1ccccc1)N(C)CCOC(c1ccccc1)c1ccccc1` (configuration not stated) the outcome [1] was “inactive”, the outcome [2] was “inactive” and the outcome [3] was “inactive”. For the same compound, the AC50 [4] was 42.2 µM (active) and the outcome [6] was “inactive”.
In the case of `C=C(C)C(=O)OCCCCCCCCCCCCC`, the outcome [1] is reported as “inactive”, the outcome [2] is reported as “inactive” and the outcome [3] is reported as “inactive”. For the same compound, the outcome [4] was “inactive”, the outcome [6] was “inactive” and the outcome [10] was “inactive”.
In the case of `O=C(CCCN1CCC(C(=O)c2ccc(F)cc2)CC1)c1ccc(F)cc1`, the outcome [1] is reported as “inactive”, the outcome [2] is reported as “inactive” and the outcome [3] is reported as “inactive”. For the same compound, the outcome [4] was “inactive”, the outcome [6] was “inactive” and the outcome [10] was “inactive”.
With `Nc1ccc2cc(S(=O)(=O)O)cc(O)c2c1` the outcome [1] was “inactive”, the outcome [2] was “inactive” and the outcome [3] was “inactive”. For the same compound, the outcome [5] was “inactive” and the outcome [10] was “inactive”.
In the case of `CCC(=O)OCC(=O)[C@@]1(OC(=O)CC)[C@H](C)C[C@H]2[C@H]3[C@H]([C@@H](O)C[C@@]21C)[C@@]1(C)C=CC(=O)C=C1C[C@H]3Cl`, the outcome [1] is reported as “inactive”, the outcome [2] is reported as “inactive” and the outcome [3] is reported as “inactive”. The outcome [5] was “inactive”, the outcome [6] was “inactive” and the outcome [10] was “inactive”.
For `Cc1cc(C)c(NC(=O)CN(CC(=O)O)CC(=O)O)c(C)c1Br`, the outcome [1] was “inactive”, the outcome [2] was “inactive” and the outcome [3] was “inactive”. For the same compound, the outcome [5] was “inactive”, the outcome [6] was “inactive” and the outcome [10] was “inactive”.
With `Cc1cc(-c2ccccc2)nnc1NCCN1CCOCC1` the outcome [1] was “inactive”, the outcome [2] was “inactive” and the outcome [3] was “inactive”. For the same compound, the outcome [5] was “inactive”.
With `CCOC(=O)c1ccc(NC(=O)CN2CCCCC2)cc1` the outcome [1] was “inactive”, the outcome [2] was “inactive” and the outcome [3] was “inactive”. The outcome [5] was “inactive” and the outcome [6] was “inactive”.
For `O=C(OCCO)c1ccccc1O`, the outcome [1] was “inactive”, the outcome [2] was “inactive” and the outcome [3] was “inactive”. For the same compound, the outcome [4] was “inactive” and the outcome [10] was “inactive”.
In the case of `C[N+](C)(C)CCOC(N)=O`, the outcome [1] is reported as “inactive”, the outcome [2] is reported as “inactive” and the outcome [3] is reported as “inactive”. The outcome [5] was “inactive”, the outcome [6] was “inactive” and the outcome [10] was “inactive”.
For `O=C(NCCNCC(O)COc1ccc(O)cc1)N1CCOCC1` (configuration not stated), the outcome [1] was “inactive”, the outcome [2] was “inactive” and the outcome [3] was “inactive”. The outcome [5] was “inactive” and the outcome [10] was “inactive”.
In the case of `Cn1c(=O)c2[nH]c(Br)nc2n(C)c1=O`, the outcome [1] is reported as “inactive”, the outcome [2] is reported as “inactive” and the outcome [3] is reported as “inactive”. For the same compound, the outcome [5] was “inactive”, the outcome [6] was “inactive” and the outcome [10] was “inactive”.
With `O=c1n(CCCN2CCN(c3cccc(Cl)c3)CC2)nc2ccccn12` the outcome [1] was “inactive”, the outcome [2] was “inactive” and the outcome [3] was “inactive”. The outcome [4] was “inactive”, the outcome [6] was “inactive” and the outcome [10] was “inactive”. For the same compound, the outcome [7] was “inactive”, the outcome [8] was “inactive” and the outcome [9] was “inactive”.
With `CO[Si](OC)(OC)OC` the outcome [1] was “inactive”, the outcome [2] was “inactive” and the outcome [3] was “inactive”. For the same compound, the outcome [5] was “inactive”.
With `N[C@H]1C(O)O[C@H](CO)[C@@H](O)[C@@H]1O` (some centres not stated) the outcome [1] was “inactive”, the outcome [2] was “inactive” and the outcome [3] was “inactive”. For the same compound, the outcome [5] was “inactive”, the outcome [6] was “inactive” and the outcome [10] was “inactive”.
With `CC1(C)CCC(NC(=O)[C@@H](N)CCC(=O)O)CC1` the outcome [1] was “inactive”, the outcome [2] was “inactive” and the outcome [3] was “inactive”. For the same compound, the outcome [5] was “inactive” and the outcome [10] was “inactive”.
In the case of `CCN(CC)S(=O)(=O)c1ccc(C(=O)O)cc1`, the outcome [1] is reported as “inactive”, the outcome [2] is reported as “inactive” and the outcome [3] is reported as “inactive”. The outcome [5] was “inactive”.
With `Cc1cc(O)cc2c1O[C@](C)(CCC[C@H](C)CCC[C@H](C)CCCC(C)C)CC2` the outcome [1] was “inactive”, the outcome [2] was “inactive” and the outcome [3] was “inactive”. For the same compound, the outcome [5] was “inactive”, the outcome [6] was “inactive” and the outcome [10] was “inactive”.
In the case of `O=C(O)CCCc1c[nH]c2ccccc12`, the outcome [1] is reported as “inactive”, the outcome [2] is reported as “inactive” and the outcome [3] is reported as “inactive”. For the same compound, the outcome [4] was “inactive”, the outcome [6] was “inactive” and the outcome [10] was “inactive”. For the same compound, the outcome [7] was “inactive” and the outcome [8] was “inactive”.
In the case of `COc1ccccc1OCC(O)COC(N)=O` (configuration not stated), the outcome [1] is reported as “inactive”, the outcome [2] is reported as “inactive” and the outcome [3] is reported as “inactive”. The outcome [5] was “inactive”, the outcome [6] was “inactive” and the outcome [7] was “inactive”. For the same compound, the outcome [8] was “inactive”.
In the case of `Nc1ccc2ccccc2c1S(=O)(=O)O`, the outcome [1] is reported as “inactive”, the outcome [2] is reported as “inactive” and the outcome [3] is reported as “inactive”. For the same compound, the outcome [5] was “inactive”, the outcome [6] was “inactive” and the outcome [10] was “inactive”.
In the case of `CCCCCCCCCOC(=O)c1ccccc1C(=O)OCCCCCCCCC`, the outcome [1] is reported as “inactive”, the outcome [2] is reported as “inactive” and the outcome [3] is reported as “inactive”. For the same compound, the outcome [4] was “inactive” and the outcome [10] was “inactive”.
In the case of `C=C(C)C1CCC(C)(O)CC1` (configuration not stated), the outcome [1] is reported as “inactive”, the outcome [2] is reported as “inactive” and the outcome [3] is reported as “inactive”. The outcome [5] was “inactive”, the outcome [6] was “inactive” and the outcome [10] was “inactive”. The outcome [7] was “inactive”, the outcome [8] was “inactive” and the outcome [9] was “inactive”.
